hcDAF12 agonist – activators of H. contortus DAF-12 nuclear receptor. activation, % at 6.8 µM. HEK293 hcDAF-12 lit1-tk-luc reporter, luminescence; 0% DMSO, 100% Δ7-dafachronic acid. 370,000 tested, 1.4% active;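 active = activation above the mean of all tested compounds plus 3 SD, cut at about 5.5% in these data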;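 also: 100% = response to 3 µM Δ7-dafachronic acid high control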
DAX1 inh-1 – NR0B1 (DAX1) inhibition; P51843; HEK293 Gal4-DAX1 luciferase reporter, luminescence; inhibition, % at 6.75 µM; 340,000 tested, 0.99% active; AID 504766;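 active = inhibition above the mean over all tested compounds plus 3 SD, cut at about 4.2% in these data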;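 also: 0% = DAX1-transfected cells with DMSO and 100% = empty-vector control cells with DMSO; inhibition shows as a rise in luminescence from relieved DAX1 repression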
Target sequence (P51843 207-470 limits assumed): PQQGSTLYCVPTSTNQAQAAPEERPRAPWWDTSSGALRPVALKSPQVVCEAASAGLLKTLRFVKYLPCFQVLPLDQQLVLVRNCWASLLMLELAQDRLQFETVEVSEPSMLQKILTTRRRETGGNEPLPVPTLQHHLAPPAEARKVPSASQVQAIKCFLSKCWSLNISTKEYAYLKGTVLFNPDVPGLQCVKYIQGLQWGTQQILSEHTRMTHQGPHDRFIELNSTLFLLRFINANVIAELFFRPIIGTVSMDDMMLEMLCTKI
hgDAF-12 ag – hgDAF-12 agonism, primary luciferase screen. HEK293 GAL4-hgDAF12 UAS-luciferase reporter, agonist luminescence; normalized to butyrate control. activation, % at 6.8 µM. 370,000 tested, 1.8% active;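 active = activation above a cutoff set at the mean of all screened compounds plus 3 SD, cut at about 10% in these data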;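 also: 0% = DMSO wells and 100% = sodium butyrate wells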
ssDAF-12 act – activators of S. stercoralis DAF-12 nuclear receptor; 370,000 tested, 1% active; AID 652126; activation, % at 6.8 µM; HEK293 ssDAF-12/GRIP1 lit1-tk-luc reporter, luminescence; % of 3 µM dafachronic acid response;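 active = activation above the mean over all tested compounds plus 3 SD, cut at about 0.9% in these data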;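 also: 0% = DMSO-only wells and 100% = 3 µM delta7-dafachronic acid wells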
DAX1 inh-2 – DAX1 (NR0B1) inhibition, primary screen; 370,000 tested, 1.1% active; HEK293T StAR-luciferase reporter, SF-1/DAX-1 repression relief; inhibition, % at 6.8 µM;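 active = inhibition above the mean over all tested compounds plus 3 SD, cut at about 3.6% in these data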;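 also: 0% = DAX-1 cells with DMSO and 100% = cells lacking DAX-1 with DMSO; higher inhibition means more luminescence from relief of DAX-1 repression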
GAA850 FXN act – increases GAA850 frataxin promoter reporter activity; 360,000 tested, 0.56% active; HEK293 lucGAA850 FXN promoter luciferase reporter, 24 h; percent of 10 µM SAHA response; activation, % at 6 µM;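 active = activation above the average of all compounds screened plus 3 SD, cutoff fixed separately per campaign, cut at about 7.5% in these data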;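 also: 0% = DMSO wells and 100% = 10 µM SAHA wells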
Starred values were filed as active, the others as inactive; x = not tested or not shown. Shown are actives, neighbours in structure and some others; about 4.5% of the full set was active somewhere.

SMILES	hcDAF12 agonist	DAX1 inh-1	hgDAF-12 ag	ssDAF-12 act	DAX1 inh-2	GAA850 FXN act
COc1ccc(CNS(=O)(=O)c2ccc3c(c2)NC(=O)C(C)S3)cc1 (stereo unspecified)	-2	0	-1	-1	0	-1
CCOc1ccccc1NC(=O)c1cc2ccccc2o1	5	1	7	0.9*	0	5
CN(C)S(=O)(=O)c1ccc(NC(=O)C2COc3ccccc3O2)cc1 (stereo unspecified)	-2	4.5*	-2	0	0	2
CCN1CC=C2C(C#N)=C(N)C(C#N)(C#N)C(CCc3ccccc3)C2C1 (stereo unspecified)	3	0	1	1.0*	0	1
Cc1cn2nc(N)c3ccccc3c2n1	3	-1	1	-1	-1	2
CC(=O)NC(CCS(C)(=O)=O)C(=O)N1CCc2ccccc21 (stereo unspecified)	5.6*	1	0	1.0*	0	1
O=C(CSc1nnc(-c2cccnc2)n1-c1ccccc1)Nc1ccccc1	-2	-2	12*	-1	0	1
O=c1cc(N2CCc3ccccc32)[nH]c(=O)n1Cc1ccc(F)cc1	5.8*	0	0	0	0	0
O=c1oc2ccc(Br)cc2cc1S(=O)(=O)c1ccc(F)cc1	x	-2	x	x	x	7
CC(=O)c1ccccc1NS(=O)(=O)c1c(C)nn(-c2ccccc2)c1C	1	-1	-1	-2	-1	0
Cc1cc(C)c2nc(N3C(=O)C(O)=C(C(=O)c4ccco4)C3c3cccc(O)c3)sc2c1 (stereo unspecified)	-1	-1	1	-1	2	1
Cc1ccc(-n2c(SCC(=O)c3ccc(Br)cc3)nnc2-c2ccncc2)cc1	-3	x	-2	-2	-1	x
COc1ccc(OC)c(C(=O)c2coc3ccc(OC(C)=O)cc23)c1	-1	0	-2	-1	0	1
CCn1c(=O)cc(OCC(=O)NCCC(C)C)c2ccccc21	0	1	-2	0.9*	0	1
O=C(O)c1ccnc(C(=O)O)c1	-2	4.5*	2	-2	0	4
Cc1ccc(N2CC(C(=O)Nc3ccccc3OC(F)F)CC2=O)cc1 (stereo unspecified)	-2	0	0	-1	-1	2
CC[C@@]12C(=O)N(c3cccc(F)c3)C(=O)N1[C@H](c1ccc(F)cc1)[C@@H]1C(=O)N(C3CCCCC3)C(=O)[C@@H]12	x	0	x	x	x	13*
Oc1ccc(/C=N/Nc2nccnc2Cl)cc1	3	2	12*	1	2	6
O=C(Cc1ccccc1)c1ccc(N2CCOCC2)cc1	1	1	11*	-1	1	2
O=C(Nc1c(-c2ccc(C(F)(F)F)cc2)nc2ncccn12)c1ccc(F)cc1	1	x	6	-1	-1	x
CCN1CCN(Cc2ccc(OCc3ccccc3)cc2)CC1	3	2	13*	-1	2	4
CC(=O)Nc1ccc(-c2cc(C(=O)O)c3cc4ccccc4cc3n2)cc1	5.9*	1	3	1.8*	0	1
O=Cc1nccc2ccccc12	1	0	0	0	2	-1
COc1ccc(C(=O)NC(=S)NNC(=O)c2cnccn2)cc1OC	-1	4.9*	5	-1	0	-1
C/C(=N\NC(=O)c1nn(C)cc1Cl)c1ccncc1	2	1	10	0	1	3
SMILES	hcDAF12 agonist	DAX1 inh-1	hgDAF-12 ag	ssDAF-12 act	DAX1 inh-2	GAA850 FXN act
CC1=NN(c2nc(-c3ccc(C)cc3)cs2)C(=O)C1N=Nc1ccc2ccccc2c1 (stereo unspecified)	5.7*	0	5	0	0	2
Cc1ccc(C(=O)N/N=C/C2=Cc3ccccc3OC2C)cc1 (stereo unspecified)	-2	-1	6	-2	0	1
Cc1ccc2nc(N(CCN(C)C)C(=O)c3ccc4ccccc4c3)sc2c1	x	0	x	x	x	0
CN1CC(=O)N(CC(=O)Nc2cccc(S(=O)(=O)N3CCOCC3)c2)C1=O	2	0	0	-1	0	2
COc1ccc(C)cc1N(C(=O)c1ccccc1)c1nc2ccccc2s1	4	0	1	0	0	-5
Cc1cccc(/C(N)=N/OC(=O)c2ccncc2)c1	3	1	16*	0	9.4*	2
Nc1nc(-c2ccccc2)[nH]c(=O)c1N=O	0	4.2*	1	0	-1	-3
COc1ccc(CCNC(=O)c2cc3c(C)nn(-c4ccccc4)c3s2)cc1OC	-4	x	-3	-1	-2	x
Cc1cccn2cc(CNc3ccccc3)nc12	5	3	6	-1	1	4
Cc1noc(C)c1NC(=O)N(C)C[C@H]1OCc2cnnn2CCCC(=O)N([C@H](C)CO)C[C@@H]1C	3	1	1	1.3*	1	0
COc1ccc2nc(NC(=O)c3ccco3)sc2c1	4	-3	6	-1	1	-2
C[C@H]1[C@@H](OC(=O)Nc2ccccc2F)CC[C@@]23CCCN2C(=O)CCC[C@@H]13	-1	x	-1	-1	x	x
Clc1ccc([C@H]2OC[C@@]3(CNCc4ccccn4)CS[C@H](c4ccc(Cl)cc4)N23)cc1	1	x	1	-1	1	x
CSCCC(NC(=O)COc1cccc2ccccc12)C(=O)O (stereo unspecified)	-1	1	-3	1.0*	-1	3
Cc1cccc(NC(=S)NC(=O)/C=C/c2ccccc2)n1	2	4.3*	6	-1	1	6
OCC(O)C1OC(c2ccco2)OC(CO)C1O (stereo unspecified)	1	0	0	-1	0	1
Nc1ncnc2c1ncn2[C@@H]1O[C@H](CNCc2ccc(-c3cc(C(F)(F)F)ccc3Cl)o2)[C@@H](O)[C@H]1O	-1	-1	-7	-2	3	6
O=C(CN1CCOCC1)N/N=C/c1cc2ccccc2nc1Cl	0	1	0	0	0	0
O=C(O)c1ccc(/C=N\Nc2ccccn2)cc1	6.5*	3	8	0	1	5
CC(C)c1ccc(S(=O)(=O)N2CCN(CC(=O)c3ccc(O)c(O)c3)CC2)cc1	0	-1	1	-1	0	2
COc1cccc(CSc2nc3ccccc3[nH]2)c1	1	1	13*	-1	2	8
CC1(c2ccccc2)NC(=O)N(CC(=O)Nc2ccccc2C(=O)N2CCCCC2)C1=O (stereo unspecified)	0	0	-1	-1	-2	1
C(=C\c1ccccc1)/CSc1nnc(Cc2cccs2)n1-c1ccccc1	-1	x	1	-1	0	x
Nc1nnc(Cc2c[nH]c3ccccc23)s1	5.7*	0	3	1	-1	-4
COC(=O)CCNC(=O)c1ccc2nc(Cc3ccc(OC)cc3)oc2c1	0	-1	0	-1	0	-1
[O-][n+]1ccc(C(O)c2ccccc2)cc1 (stereo unspecified)	3	5.1*	-1	-1	0	0

High-throughput results as filed in PubChem.
